Our source for the Kinases covered values is PMC7826789 (International Journal of Molecular Sciences, 2021).

One test concerns NLK.
`O=C(Nc1n[nH]c2cc(-c3cccc(F)c3)ccc12)C1CC1` [SB-735464]: the Kinases covered result is recorded as “NLK”.

Turning to `Fc1ccc(-c2nn3ccccc3c2-c2ccncc2)cc1` [GW434756X], the Kinases covered entry is “NLK”.

With `O=C(O)/C=C/C(=O)O.OCCCNc1nccc(-c2c(-c3ccc(F)cc3)nn3cc(C(F)(F)F)ccc23)n1` [GW569293E], the Kinases covered result was “NLK”.

Another test has as its system NTRK1.
As for `Cc1cn(-c2cc(NC(=O)c3ccc4c(c3)CN(c3cncnc3)C[C@@H]4C)cc(C(F)(F)F)c2)cn1` [D2202-1], the Kinases covered entry was “NTRK1”.

On to `COc1ccccc1-c1cc(/C=C2\C(=O)Nc3ncc(Br)cc32)cc(Br)c1O` [GW442130X], for which the Kinases covered entry is “NTRK1”.

With `Nc1ncnc2occ(-c3ccc(NC(=O)Nc4cc(C(F)(F)F)ccc4F)cc3)c12` [GW770249X], the Kinases covered entry was “NTRK1”.
